The record followed here is paper PMC4336329 (PLoS ONE, 2015).

Hit rate of the full screen: of about 310,000 compounds, about 14,000 (4.5%) showed an effect of 50% or more. The effect is printed as a negative number. Many of the other results were omitted from the sample, so strong results are more common in it than they were.
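Note: peak tail current of the secondary pulse compared with the same well before compound.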

Sequence of human ether-à-go-go-related gene (hERG) potassium channel (Q12809 whole entry, looked up): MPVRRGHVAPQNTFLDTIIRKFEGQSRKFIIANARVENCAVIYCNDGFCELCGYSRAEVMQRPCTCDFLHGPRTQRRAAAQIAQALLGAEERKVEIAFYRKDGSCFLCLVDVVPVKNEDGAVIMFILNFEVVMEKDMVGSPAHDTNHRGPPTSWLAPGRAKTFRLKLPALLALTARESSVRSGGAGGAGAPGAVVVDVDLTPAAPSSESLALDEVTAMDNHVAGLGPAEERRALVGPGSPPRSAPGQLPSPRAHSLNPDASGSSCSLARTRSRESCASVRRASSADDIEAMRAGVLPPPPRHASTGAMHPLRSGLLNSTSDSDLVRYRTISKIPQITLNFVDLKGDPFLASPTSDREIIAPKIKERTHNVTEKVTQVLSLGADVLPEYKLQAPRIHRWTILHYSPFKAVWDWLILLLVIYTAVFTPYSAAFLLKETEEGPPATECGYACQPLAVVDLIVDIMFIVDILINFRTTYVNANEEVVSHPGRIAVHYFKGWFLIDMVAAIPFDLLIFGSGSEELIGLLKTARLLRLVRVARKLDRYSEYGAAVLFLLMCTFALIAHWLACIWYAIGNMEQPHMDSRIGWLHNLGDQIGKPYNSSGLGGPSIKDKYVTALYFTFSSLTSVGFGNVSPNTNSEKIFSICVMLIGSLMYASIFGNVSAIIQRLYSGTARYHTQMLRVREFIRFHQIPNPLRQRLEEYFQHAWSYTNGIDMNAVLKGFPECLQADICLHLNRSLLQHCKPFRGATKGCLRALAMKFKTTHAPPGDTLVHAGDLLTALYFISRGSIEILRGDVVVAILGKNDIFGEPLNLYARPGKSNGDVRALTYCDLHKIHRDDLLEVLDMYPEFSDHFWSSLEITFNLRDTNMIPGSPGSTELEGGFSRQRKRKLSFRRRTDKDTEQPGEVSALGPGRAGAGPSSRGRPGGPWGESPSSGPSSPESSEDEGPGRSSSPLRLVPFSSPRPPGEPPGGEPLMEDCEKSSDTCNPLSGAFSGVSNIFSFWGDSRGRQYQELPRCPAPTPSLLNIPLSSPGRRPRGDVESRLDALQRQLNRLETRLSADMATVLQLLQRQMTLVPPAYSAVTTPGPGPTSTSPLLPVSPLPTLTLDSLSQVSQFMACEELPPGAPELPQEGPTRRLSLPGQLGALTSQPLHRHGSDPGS

The assay addresses human ether-à-go-go-related gene (hERG) potassium channel (human, UniProt Q12809). The experiment in a line: primary screen, population patch clamp on CHO cells stably expressing hERG; higher = less effect of the substance.
Consider `Cc1cc(=O)oc2cc(OCC(=O)OCC(=O)Nc3ccccc3C(C)C)ccc12`, for which the “hERG current change (%, negative = inhibition) at 10uM” value turned out to be 3.47%.
On to `O=C(C[n+]1ccc(C(=O)NCc2ccccc2)cc1)c1ccc(Cl)cc1.[Br-]`, for which the “hERG current change (%, negative = inhibition) at 10uM” value is reported as -71.3%.
Then `O=C(c1ccco1)N1CCN(C(=O)C2Cc3ccccc3CN2S(=O)(=O)c2ccc(F)cc2)CC1` (stereo not drawn), with -70.6%; and `Cc1cccc(NC(=O)CN2CCN(C(=O)c3oc4c(Cl)cccc4c3C)CC2)c1C`, with -43.6%.
Then `COc1ccc(C(=O)N2CCC(C(=O)Nc3ccccc3OC)CC2)cc1`, with -34.6%.
The value for `COC(=O)C1CCN(Cc2cn(-c3ccccc3)nc2-c2ccc3c(c2)OCO3)CC1` was -33.7%; that for `CC(=O)Oc1ccc2oc(-c3ccccc3)c(C(N)=O)c2c1` was -14.1%.
On to `CCOc1ncccc1C(=O)OCC(=O)c1cc(C)n(Cc2ccco2)c1C`, for which the “hERG current change (%, negative = inhibition) at 10uM” value is listed as -7.34%.
In the case of `COc1ccc(/C=N/NC(=O)C(C)n2nnc3ccccc32)cc1OC` (stereo not drawn), the “hERG current change (%, negative = inhibition) at 10uM” value is on record as 2.4%.
As for `Cc1nc(CCNC(=O)CC2C(=O)NCCN2Cc2ccc(F)cc2)sc1C` (stereo not drawn), the “hERG current change (%, negative = inhibition) at 10uM” value was 12.3%.
The value for `Cc1ccc(NS(=O)(=O)c2ccc(-c3cnc(C4CC4)o3)cc2)c(C)c1` was 2.08%.
Turning to `CCc1c(C)nc2ncnn2c1N1CCCC(C(=O)NCc2ccc3c(c2)OCO3)C1` (stereo not drawn), the “hERG current change (%, negative = inhibition) at 10uM” value is listed as -37.4%.
As for `CN1CCN(CCCNC(=O)CCN2C(=O)COc3ccccc32)CC1`, the “hERG current change (%, negative = inhibition) at 10uM” value is 0.334%.
Then `Cc1cc2c(c(=O)n1CCN(C)C)C(c1ccncc1)C(C#N)=C(N)O2` (stereo not drawn), with 19.6%; and `COC(=O)C1=C(C)N(c2cccc(C(C)=O)c2)C(=O)C1`, with 7.45%.
As for `Cc1ccc(/C=N/Nc2ncnc3nc[nH]c23)cc1`, the “hERG current change (%, negative = inhibition) at 10uM” value amounted to -18.6%.
Then `Cc1ccc(S(=O)(=O)N2CCN(CC(=O)N/N=C\c3ccc(O)c(O)c3)CC2)cc1`, with -8.76%; and `CCOc1ccc(C(=O)NC(C(=O)NCC(c2cccs2)N(C)C)C(C)C)cc1` (stereo not drawn), with -19.8%.
Consider `CCOC(=O)c1c(C)nc2c(c1-c1ccccc1)C(=O)CC(C)(C)C2`, for which the “hERG current change (%, negative = inhibition) at 10uM” value is on record as -16.8%.
With `COc1ccc(Cl)cc1NC(=O)COc1cccc(-n2cnnn2)c1`, the “hERG current change (%, negative = inhibition) at 10uM” value is 10.3%.
Then `CCn1c(CNC(=O)c2cccnc2)cc2ccccc21`, with 2.41%; and `Cl.O=C1C2C3C=CC(C4CC34)C2C(=O)N1CCCCN1CCN(c2ccc(F)cc2)CC1` (stereo not drawn), with -69.3%.
As for `COc1cccc(CNC(=O)CCNS(=O)(=O)c2cccs2)c1`, the “hERG current change (%, negative = inhibition) at 10uM” value was -5.11%.
The value for `CCn1c(=O)c2c3c(sc2n2cnnc12)CCC3` was 20%; that for `O=C(Nc1ccc(C(=O)N2CCCC2)cc1)c1ccccc1F` was -4.82%.
With `Cc1cc(Cl)ccc1NC(=O)CN1C(=O)CSc2ccc(S(=O)(=O)N3CCOCC3)cc21`, the “hERG current change (%, negative = inhibition) at 10uM” value was found to be -18.7%.
The value for `COc1cccc(NC(=O)NC2CCN(CC(=O)Nc3ccccc3[N+](=O)[O-])CC2)c1` was -39.4%; that for `Cc1cc(OCCN2CCOCC2)ccc1[N+](=O)[O-].O=C(O)C(=O)O` was 5.11%.
`O=C(Nc1nnc(-c2ccco2)s1)C1CC1`: the “hERG current change (%, negative = inhibition) at 10uM” value turned out to be -10.2%.
Regarding `CCOC(=O)C1(CCc2ccccc2)CCN(C(=O)C2CCOCC2)CC1`, the “hERG current change (%, negative = inhibition) at 10uM” value is given as -53.1%.
As for `CCOC(=O)C1CCCN(CC(O)COC(c2ccccc2)c2ccccc2)C1` (stereo not drawn), the “hERG current change (%, negative = inhibition) at 10uM” value is on record as -79.7%.
For the compound `COc1ccc(N2CCOCC2)c(NC(=O)c2ccco2)c1`, the “hERG current change (%, negative = inhibition) at 10uM” value is -73.1%.
As to `COc1ccc(/C(N)=N/OC(=O)c2ccc(OC)c([N+](=O)[O-])c2)cc1OC`, the “hERG current change (%, negative = inhibition) at 10uM” value is on record as -65%.
Turning to `NC(=O)c1ccsc1NC(=O)c1coc2ccccc2c1=O`, the “hERG current change (%, negative = inhibition) at 10uM” value came out at -2.56%.
Take `CC1CCCN(CC(=O)Nc2cc(Cl)ccc2Oc2ccccc2)C1` (stereo not drawn): the “hERG current change (%, negative = inhibition) at 10uM” value is 14.3%.
In the case of `CC1CC(C)CN(S(=O)(=O)c2ccc(NC(=S)NC(=O)c3ccccc3)cc2)C1` (stereo not drawn), the “hERG current change (%, negative = inhibition) at 10uM” value turned out to be 8.01%.
Turning to `Cc1cc(NC(=O)c2cc([N+](=O)[O-])cc([N+](=O)[O-])c2)n(-c2ccccc2)n1`, the “hERG current change (%, negative = inhibition) at 10uM” value is on record as 7.63%.
The value for `CC(C)CCn1c(=O)c2c(nc3n2CCCN3Cc2ccccc2)n(C)c1=O` was -37.7%; that for `CCOc1ccc(-n2nnc3c(=O)n(CC(=O)N4CCCc5ccccc54)cnc32)cc1` was -4.52%; that for `CCN(CC)c1ccc(C2C(C(=O)OCCOC(C)C)=C(C)NC3=C2C(=O)CCC3)cc1` (stereo not drawn) was -12.3%.
With `CN1CCN(CCCNCc2cn(CCC#N)c3ccccc23)CC1.O=C(O)C(=O)O`, the “hERG current change (%, negative = inhibition) at 10uM” value is listed as 9.43%.
The value for `CCC(C)NC(=S)Nc1ccc(C(=O)OC)cc1` (stereo not drawn) was 15%; that for `COCc1ccc(CN2CCCC(CO)(Cc3cccc(OC)c3)C2)o1` (stereo not drawn) was -26.2%; that for `CC(=O)Nc1ccc(S(=O)(=O)NC(C)c2ccccc2)cc1` (stereo not drawn) was 13.2%.
With `O=C(c1cnc2n(c1=O)CCS2)N1CCN(c2ccc([N+](=O)[O-])cc2)CC1`, the “hERG current change (%, negative = inhibition) at 10uM” value was -63%.
Regarding `O=C(Cn1cnc2c(NC(=O)OCc3ccccc3)ncnc21)NCCN1CCOCC1`, the “hERG current change (%, negative = inhibition) at 10uM” value is listed as 1.26%.
The value for `CC#CC(=O)N1CCC(C(=O)Nc2ccc(Oc3ccccc3)nc2)CC1` was 1.55%; that for `CCn1c(COc2cccc(C)c2)nnc1SCC(=O)Nc1cccc(C(=O)O)c1` was 9.41%.
Take `O=C1CC(N2CCC(c3nc4ccccc4o3)CC2)C(=O)N1Cc1cccs1` (stereo not drawn): the “hERG current change (%, negative = inhibition) at 10uM” value is recorded as -30.9%.
The value for `O=C(Nc1nc(-c2ccccn2)cs1)c1ccc(Br)s1` was 7.34%.
For the compound `CC(C)(C)n1nnnc1C(c1ccc(F)cc1)N(Cc1ccc(F)cc1)Cc1ccco1` (stereo not drawn), the “hERG current change (%, negative = inhibition) at 10uM” value is recorded as 1.97%.
Regarding `Fc1ccc(C2c3[nH]c4ccccc4c3CCN2Cc2cccn2-c2ncccn2)cc1` (stereo not drawn), the “hERG current change (%, negative = inhibition) at 10uM” value was -52.2%.
On to `CCOC(=O)c1ccc(Nc2cc(C)nc3nc(C)nn23)cc1`, for which the “hERG current change (%, negative = inhibition) at 10uM” value is on record as -53%.
As to `O=C(CN(C1CCCCC1)S(=O)(=O)c1ccc(Cl)cc1)NCc1ccncc1`, the “hERG current change (%, negative = inhibition) at 10uM” value was -69.8%.
The value for `N#Cc1ccc(C(=O)OCCc2cc3ccccc3c(=O)o2)cc1` was -29%; that for `COc1ccc(NC(=O)CCN2C(=O)c3ccncc3C2=O)cc1OC` was -7.46%.
With `Cc1ccc(-c2nnc(Cc3ccc([N+](=O)[O-])cc3)o2)cc1`, the “hERG current change (%, negative = inhibition) at 10uM” value is recorded as -64.9%.
As to `CCNC(=S)N(CCc1ccc(OC)c(OC)c1)Cc1cc2cc(OC)ccc2[nH]c1=O`, the “hERG current change (%, negative = inhibition) at 10uM” value is -56.9%.
For the compound `CCc1cccc(NC(=O)c2cccc3c2C(=O)N(CC2CCCO2)C3)c1` (stereo not drawn), the “hERG current change (%, negative = inhibition) at 10uM” value was -72.2%.
Consider `COc1ccc2oc(C(=O)c3ccccc3)c(NC(=O)CN3CCN(C)CC3)c2c1`, for which the “hERG current change (%, negative = inhibition) at 10uM” value was -59.8%.
